We go through 58 molecules from paper PMC4336329 (PLoS ONE, 2015).

Out of some 310,000 compounds screened, about 14,000 (4.5%) showed an effect of 50% or more. Effects have a minus sign here. The list comes from a sample in which strong results are over-represented; it also holds similar structures and randomly drawn compounds.
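Note: peak tail current of the secondary pulse compared with the same well before compound.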

The target of this assay is human ether-à-go-go-related gene (hERG) potassium channel (human, UniProt Q12809). In words: primary screen, population patch clamp on CHO cells stably expressing hERG; higher = less effect of the substance.
human ether-à-go-go-related gene (hERG) potassium channel, sequence (Q12809 whole entry, looked up): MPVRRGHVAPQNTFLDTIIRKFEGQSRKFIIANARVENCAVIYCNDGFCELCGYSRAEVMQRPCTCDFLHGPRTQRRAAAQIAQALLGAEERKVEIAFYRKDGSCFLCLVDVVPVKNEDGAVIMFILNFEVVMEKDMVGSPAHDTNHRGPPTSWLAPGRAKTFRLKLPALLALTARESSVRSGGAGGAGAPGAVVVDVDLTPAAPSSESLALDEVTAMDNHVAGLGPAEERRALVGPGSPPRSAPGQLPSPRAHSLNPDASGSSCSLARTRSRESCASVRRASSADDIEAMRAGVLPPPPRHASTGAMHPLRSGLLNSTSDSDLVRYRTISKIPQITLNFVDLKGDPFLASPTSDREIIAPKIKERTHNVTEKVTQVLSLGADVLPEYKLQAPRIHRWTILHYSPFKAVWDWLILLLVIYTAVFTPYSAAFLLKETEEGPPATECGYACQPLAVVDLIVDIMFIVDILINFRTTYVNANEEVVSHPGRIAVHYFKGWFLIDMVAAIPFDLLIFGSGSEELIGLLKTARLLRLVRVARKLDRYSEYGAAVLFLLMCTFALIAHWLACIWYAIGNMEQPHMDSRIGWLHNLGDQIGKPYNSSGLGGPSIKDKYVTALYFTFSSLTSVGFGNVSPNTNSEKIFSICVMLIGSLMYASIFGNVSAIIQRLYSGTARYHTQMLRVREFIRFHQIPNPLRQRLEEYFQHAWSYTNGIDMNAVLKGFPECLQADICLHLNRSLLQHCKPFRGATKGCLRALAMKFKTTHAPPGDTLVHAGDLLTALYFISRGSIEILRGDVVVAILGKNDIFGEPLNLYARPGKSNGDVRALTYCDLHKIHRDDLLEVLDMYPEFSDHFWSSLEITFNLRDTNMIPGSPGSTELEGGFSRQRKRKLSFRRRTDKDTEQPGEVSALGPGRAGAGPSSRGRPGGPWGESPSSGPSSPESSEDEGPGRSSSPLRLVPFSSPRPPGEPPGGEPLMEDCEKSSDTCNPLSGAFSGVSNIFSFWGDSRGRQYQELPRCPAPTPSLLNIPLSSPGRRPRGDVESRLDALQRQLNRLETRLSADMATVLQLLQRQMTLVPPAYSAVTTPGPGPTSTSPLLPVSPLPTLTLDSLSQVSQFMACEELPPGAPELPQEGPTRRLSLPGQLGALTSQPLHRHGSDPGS
With `CC(=O)C1=C(O)C(=O)N(c2ccc(S(=O)(=O)Nc3nccs3)cc2)C1c1ccc([N+](=O)[O-])cc1` (stereo not shown), the “hERG current change (%, negative = inhibition) at 10uM” value is reported as 10.6%. For the molecule `COc1ccc(N2CCN(c3nc(Cl)nc(Nc4ccc(F)cc4)n3)CC2)cc1`, the “hERG current change (%, negative = inhibition) at 10uM” value is on record as 7.8%. The value for `CCc1nn(CC(=O)NCCCN(CC)CC)c(=O)c2cc3sc(C)cc3n12` was 7.73%.

Regarding `O=C(CCc1nnc(-c2ccsc2)o1)NCc1ccccc1OC(F)(F)F`, the “hERG current change (%, negative = inhibition) at 10uM” value worked out at 3.76%. With `Cn1[nH]c(-c2ccccc2)c(/C=N/O)c1=O` the figure was -15.1%; with `COc1ccccc1NS(=O)(=O)c1cc(NC(=O)C(C)(C)C)ccc1N1CCOCC1`, -36.4%; with `CC(=C1C(=O)c2ccccc2C1=O)N1CCN(Cc2ccccc2)CC1`, -26.6%. For `Br.N=C1c2ccccc2CN1c1ccc(N2CCOCC2)c(S(=O)(=O)Nc2ccc(Cl)cc2)c1`, the “hERG current change (%, negative = inhibition) at 10uM” value is -81%. With `CCCCNC(=O)O[C@H]1C[C@@H]2CCN3C(=O)CCC[C@H]([C@H]1CC)[C@H]23` the figure was -8.19%; with `CCN(CC)S(=O)(=O)c1cc(-c2nnc(-c3ccc(Br)cc3)o2)ccc1Br`, 12.7%; with `Cc1ccc(C(=O)CNc2ccccc2)cc1`, 16.2%.

Consider `CCCS(=O)(=O)N1CCC(C(=O)NCCN2CCCC2)CC1`, for which the “hERG current change (%, negative = inhibition) at 10uM” value came out at -7.65%. The value for `CCCCN(Cc1ccco1)S(=O)(=O)c1ccc(-c2ccc(=O)[nH]n2)s1` was -27.7%; that for `CCOC(=O)c1ccc(N=c2sc(C(=O)OC)cc(=O)n2CCCN2CCOCC2)cc1.Cl` was -16.9%; that for `CCOC(=O)CSc1nnc(-c2ccco2)n1-c1ccc(C)cc1` was -61.9%. In the case of `Cc1ccc(CSC2=Nc3ccccc3C3=NC(CCC(=O)NCc4ccco4)C(=O)N23)cc1` (stereo not shown), the “hERG current change (%, negative = inhibition) at 10uM” value is -68.8%.

Turning to `Cc1c(C(=O)Nc2ccncc2)sc2nc(-c3ccc(F)cc3)cn12`, the “hERG current change (%, negative = inhibition) at 10uM” value was found to be -8.24%. The value for `CC(=O)c1ccc(OCCCC(=O)Nc2cc(S(=O)(=O)N(C)C)ccc2C)cc1` was 0.514%. Consider `Cc1ccccc1C(=O)N1CCN(c2ccc([N+](=O)[O-])c(N3CCOCC3)c2)CC1`, for which the “hERG current change (%, negative = inhibition) at 10uM” value is -16.3%. On to `Cc1ccc2nc3c(cc(C(=O)NCCc4ccccc4)c(=N)n3CCCN3CCOCC3)c(=O)n2c1`, for which the “hERG current change (%, negative = inhibition) at 10uM” value is recorded as -80.6%. With `COc1ccc(C(CNC(=O)C(C)c2ccc3cc(OC)ccc3c2)N(C)C)cc1` (stereo not shown) the figure was -7.44%; with `CSc1ccccc1NC(=S)N/N=C/c1cccn1Cc1ccc(F)cc1`, -6.67%. Turning to `Cc1cccc(N(Cc2ccccc2)C(=O)c2cccc(S(=O)(=O)N3CC(C)OC(C)C3)c2)c1` (stereo not shown), the “hERG current change (%, negative = inhibition) at 10uM” value worked out at -9.56%. With `COc1ccc(OC)c(/C=C2\Oc3cc(OCC(=O)N4CC(O)C[C@H]4C(=O)O)ccc3C2=O)c1` (stereo partly shown) the figure was 4.97%; with `Cc1nc(C)c(-c2csc(Nc3ccc(F)cc3)n2)s1`, -25.1%; with `Cc1cc(C)c(S(=O)(=O)N2CCN(c3ccc([N+](=O)[O-])c(-n4nc(C)cc4C)c3)CC2)c(C)c1`, -7.91%. On to `CC(C)N1CCC(N2CCN(Cc3cc(F)ccc3-n3cccn3)CC2CCO)CC1` (stereo not shown), for which the “hERG current change (%, negative = inhibition) at 10uM” value is on record as -8.1%. With `CCC(C)(C(=O)NC1CCCCC1)N(Cc1ccco1)C(=O)c1cnccn1` (stereo not shown) the figure was -11.3%; with `CN(C)[C@@H]1CCC[C@H]1OC(=O)C(c1ccccc1)c1ccccc1`, -65.2%; with `CCOC(=O)c1ccccc1NC(=O)C1CCN(c2ncnc3sc(C)c(C)c23)CC1`, -11.4%. With `CC(=O)N1N=C(c2ccc(NS(C)(=O)=O)cc2)CC1c1ccc2nccnc2c1` (stereo not shown) the figure was -63.2%; with `CC(CNC(=O)c1cc(COc2c(F)cccc2F)on1)Oc1cccnc1` (stereo not shown), -18.6%; with `CCOC(=O)c1sc(NC(=O)CCN2CCN(CC)CC2)c(C(=O)OCC)c1C`, -88.9%.

Consider `CCN(CC)CCCn1c2c(c(SCC(=O)Nc3ccc4c(c3)OCCO4)nc1=O)CCC2`, for which the “hERG current change (%, negative = inhibition) at 10uM” value came to -43.4%.

On to `O=C1CCC(C(=O)OCC(=O)c2c[nH]c3ccccc23)=NN1`, for which the “hERG current change (%, negative = inhibition) at 10uM” value worked out at 1.19%. On to `Cc1nnc2c(NC3CCCC3)nc3ccccc3n12`, for which the “hERG current change (%, negative = inhibition) at 10uM” value was -37.3%. For `COc1ccc(N2CCN(C(=O)CCCC3=NS(=O)(=O)c4ccccc4N3)CC2)cc1`, the “hERG current change (%, negative = inhibition) at 10uM” value was -7.68%.

For `CC(C)Cc1ccc(CN2CCCC(NC(=O)Cn3cnnn3)C2)cc1` (stereo not shown), the “hERG current change (%, negative = inhibition) at 10uM” value turned out to be -26.5%. Regarding `CCOC(=O)c1c(NC(C)=O)sc2c(O)cccc12`, the “hERG current change (%, negative = inhibition) at 10uM” value came out at 2.36%. The value for `Cc1ccc(SCC(=O)NC2CC2)cc1` was 13.3%; that for `CCN(CC(=O)Nc1c(F)cccc1F)C(=O)CCOc1ccc(C)cc1` was -2.71%. As to `CCn1c(=N)n(CCO)c2ccccc21.Cl`, the “hERG current change (%, negative = inhibition) at 10uM” value is 5.84%. The value for `COCCN(CCOC)c1nc(-c2ccc([N+](=O)[O-])cc2)nc2ccccc12` was -34.3%. Turning to `COc1ccc(C2C3=C(CC(C)(C)CC3=O)Oc3ncn(CC(C)C)c(=N)c32)cc1` (stereo not shown), the “hERG current change (%, negative = inhibition) at 10uM” value is on record as -69.1%.

As for `COc1ccc(F)cc1C(=O)C1CCCN(Cc2ccc(Oc3ncccn3)cc2)C1` (stereo not shown), the “hERG current change (%, negative = inhibition) at 10uM” value is recorded as -64.2%.

On to `O=C(NC1CCc2ccccc21)c1cc(COc2ccc(F)cc2F)on1` (stereo not shown), for which the “hERG current change (%, negative = inhibition) at 10uM” value is on record as 16.5%.

Regarding `COc1ccc(C(=O)Nc2ccc(-n3nncc3C(C)(C)C)cc2)cc1`, the “hERG current change (%, negative = inhibition) at 10uM” value turned out to be -26.4%. As for `I.c1ccc2c(c1)nc(N1CCCCCC1)c1ccccc12`, the “hERG current change (%, negative = inhibition) at 10uM” value is 0.834%.

Turning to `COC(=O)CCCC1=CC2=CC(=O)C(C)(OC(=O)c3cnc4ccccc4n3)C(=O)C2=CO1` (stereo not shown), the “hERG current change (%, negative = inhibition) at 10uM” value is given as 7.07%. As to `Cc1cccc(NC(=S)N(CCN2CCOCC2)Cc2ccccc2F)c1`, the “hERG current change (%, negative = inhibition) at 10uM” value was -25%. With `Cc1nc2nc(SCC(=O)Nc3cccc(F)c3)[nH]c2cc1Br`, the “hERG current change (%, negative = inhibition) at 10uM” value amounted to 23.2%. Regarding `COc1ccc(CCNC(=O)/C=C\c2ccccc2)cc1OC`, the “hERG current change (%, negative = inhibition) at 10uM” value stood at -7.74%.

Regarding `CCc1ccc(NC(=O)NCCCN2CCCC2=O)cc1`, the “hERG current change (%, negative = inhibition) at 10uM” value is given as 0.255%. With `COc1ccc(-c2csc(NC(=O)C3CC(=O)N(Cc4ccco4)C3)n2)cc1` (stereo not shown) the figure was -70.4%; with `COc1ccc(C)c2sc(N(CCN(C)C)C(=O)c3cccc(N4C(=O)CCC4=O)c3)nc12.Cl`, -57.9%; with `CCOc1ccccc1OCC(=O)Nc1cc(S(=O)(=O)N2CCCCC2)ccc1OC`, -16%. In the case of `COC(=O)c1ccc(C2/C(=C(\O)c3ccc4c(c3)OCCO4)C(=O)C(=O)N2CCCN(C)C)cc1` (stereo not shown), the “hERG current change (%, negative = inhibition) at 10uM” value is reported as -55.9%. The value for `CN(C)S(=O)(=O)c1ccc(Cl)c(NC(=O)CN2C(=O)NC3(CCc4ccccc43)C2=O)c1` (stereo not shown) was -18%.
